The values below come from PubChem BioAssay (NCI).

“And” between values parts separate entries of the source, which are not always exact repeats. Equal entries are not always repeated. Compounds without any hit were thinned out: in the full panel of roughly 83,000, 20% have a hit.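 Negative percent growth values reflect cell death: -40 means 40% of the cells present at the start died, and -100 means all died.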 The source made the active and inactive calls. Rule for the calls: active = growth percent below 10; inactive = the rest.

The subject of the test is TK-10 renal. The test is described as follows: NCI-60 one-dose screen, 48 h (100 = growth as untreated, 0 = no growth, -100 = all killed). The note with it: 10 µM unless noted.
Turning to `O[C@H]1[C@H](O)[C@@H](Cn2nnc(-c3ccccc3)c2-c2ccccc2)OCO[C@@H]1Cn1nnc(-c2ccccc2)c1-c1ccccc1`, the growth was -89.7% [100 µM] (active).

As to `N#CC1(C#N)N[C@@H](c2ccsc2)[C@H]2C(=O)N(c3ccccc3)C(=O)[C@H]21`, the growth is 55.7% [100 µM] (inactive) and 30.9% [100 µM] (inactive).

Consider `COc1cc(-c2nc(SC)nc3c2CCc2ccccc2-3)cc(OC)c1OC`, for which the growth is 41.4% [100 µM] (inactive) and 11% [100 µM] (inactive).

`O=C(O)COc1cc(-c2ccccc2F)nc2cc3c(cc12)OCO3`: the growth was 113% [100 µM] (inactive) and 102% [100 µM] (inactive).

As to `CCC1OC2(C)CC(C#N)(C#N)C1(C#N)C(=N)O2` (stereo not given), the growth is 92.1% [100 µM] (inactive).

Take `Cc1cc(N(CCC#N)CCC#N)ccc1/C=N/NC(=O)c1cc(Cl)ccc1O`: the growth was 76.6% [100 µM] (inactive) and 12.3% [100 µM] (inactive).

`O=C1NC(N/N=C\c2ccccc2)=N/C1=C/c1ccccc1`: the growth was -49.7% [100 µM] (active) and -77.5% [100 µM] (active).

In the case of `Cc1ccc(/C=N/Nc2ccccn2)s1`, the growth is 147% [100 µM] (inactive) and 60.9% [100 µM] (inactive).

Consider `CCC(C)C1(O)OC2CC3(C)OC(=CC3=O)/C(C)=C\C3OC(=O)C1(C)C32` (stereo not given), for which the growth is 41.8% [100 µM] (inactive) and -90.7% [100 µM] (active).

For `NC1N=C(c2ccc(Cl)cc2)C2=C(N1)c1ccccc1CC2` (stereo not given), the growth is 76.2% [100 µM] (inactive) and -97.6% [100 µM] (active).

On to `CN(C)c1ccc(/C=N/n2c(-c3ccccc3)nc3ccccc3c2=O)cc1`, for which the growth was 101% [100 µM] (inactive) and 30.4% [100 µM] (inactive).

In the case of `COc1cc2c(cc1C1COc3cc4occc4cc3C1=O)OCO2` (stereo not given), the growth was 88.2% [100 µM] (inactive) and 80.4% [100 µM] (inactive).

Take `N#Cc1nc(-c2cccc(-c3nc(C#N)c(N)o3)n2)oc1N`: the growth was 96.3% [100 µM] (inactive) and 84.9% [100 µM] (inactive).

With `C=CC1=C(C)C2=NC1=CC1=NC(=C(CC)/C1=C\O)C=C1N=C3C(=C1C)C(=O)[C@H](C(=O)OC)C3=C1NC(=C2)[C@@H](C)[C@@H]1CCC(=O)O`, the growth is 3.23% [100 µM] (active) and 7.05% [100 µM] (active).

As to `CC(C)=CCc1cc(C2COc3cc4c(c(O)c3C2=O)C=CC(C)(C)O4)c(O)cc1O` (stereo not given), the growth is -14.3% [100 µM] (active) and -100% [100 µM] (active).
